Experimental findings from PubChem BioAssay AID1851 (National Center for Advancing Translational Sciences (NCATS), 2009) are described below.

As usually defined, the AC50 is the midpoint of the concentration-response curve, whichever way the signal moves.

About 4,000 (25%) of roughly 16,000 compounds were called active. Inconclusive results (about 26%) are left out. Only a sample is shown. Unmarked numbers belong to inactive results. Calls follow the shape of the dose curve; as a rule, active = well fitted curve in the direction sought with a large enough effect; inconclusive = small, poorly fitted or top-dose-only effect, or effect the other way; inactive = no such curve, though single readings can be large or run the other way.
% is scaled to controls: 0 for no effect and ±100 for the full control effect.

Sequence of Cytochrome P450 2C9 (Homo sapiens) (P11712 whole entry, looked up): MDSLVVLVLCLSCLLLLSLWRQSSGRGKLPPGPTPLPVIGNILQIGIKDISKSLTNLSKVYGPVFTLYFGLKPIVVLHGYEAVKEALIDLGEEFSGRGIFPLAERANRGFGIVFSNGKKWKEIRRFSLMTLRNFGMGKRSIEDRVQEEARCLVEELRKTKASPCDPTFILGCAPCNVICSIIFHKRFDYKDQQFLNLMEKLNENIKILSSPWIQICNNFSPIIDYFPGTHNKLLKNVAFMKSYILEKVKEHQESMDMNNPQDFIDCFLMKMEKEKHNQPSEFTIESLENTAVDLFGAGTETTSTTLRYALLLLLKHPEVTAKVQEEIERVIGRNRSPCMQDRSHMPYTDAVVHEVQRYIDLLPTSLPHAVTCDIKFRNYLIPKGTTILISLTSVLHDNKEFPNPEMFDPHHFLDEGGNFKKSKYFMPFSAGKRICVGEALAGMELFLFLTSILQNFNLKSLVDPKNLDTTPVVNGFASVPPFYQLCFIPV

The test addresses Cytochrome P450 2C9 (Homo sapiens) (UniProt P11712). The test is described as follows: Cytochrome panel assay with activity outcomes. As to conditions: recombinant CYP, pro-luciferin dealkylation, luminescence, p450-cyp2c9; series mostly up to 57.1 µM; activity, negative = inhibition: at the top concentration.
With `O=C(NCC1CCCO1)c1ccc2c(=O)n(Cc3ccco3)c(SCC(=O)N3CCCC3)nc2c1` (stereo unspecified), the AC50 is 2.24 µM (active).

Turning to `COc1ccc(-n2c(=O)c(CCc3ccccc3)nc3cnc(N4CCN(C)CC4)nc32)cc1`, the “activity, negative = inhibition” value is -23.4%. Same read-out and setting: then `COc1cc(OC)c2c(c1)C(=O)c1cc(OC)cc(OC)c1C2=O`, with -2.23%. Consider `O=C(c1cnc(-c2ccccc2)s1)c1ccc(Cl)cc1Cl`, for which the AC50 is 20 µM (active). `CCCCC1(C)Nc2ccccc2-c2nc3ccccc3n21` (stereo unspecified): the AC50 was 12.6 µM (active). Regarding `COc1ccc(OC)c2[nH]c(=O)c(CCNS(=O)(=O)c3ccc(Cl)cc3)cc12`, the AC50 is 2.24 µM (active). `Cc1cccc(-n2nnc3cnn(C)c3c2=O)c1`: the “activity, negative = inhibition” value is -26.3%. Regarding `Brc1cc2c(cc1/C=N/Nc1nc(N3CCCC3)nc(N3CCOCC3)n1)OCO2`, the AC50 was 7.08 µM (active).

As to `CN(C(=O)c1c(O)c2ccccc2n(C)c1=O)c1ccccc1`, the “activity, negative = inhibition” value was -11.7%. As for `COC(=O)[C@H]1C[C@@H]1[C@H](NC(=O)OCc1ccccc1)c1ccccc1`, the AC50 is 15.8 µM (active). Consider `COCCCNC(=O)C1CC(=O)N(Cc2ccc(OC)cc2)C1` (stereo unspecified), for which the “activity, negative = inhibition” value was 7.71%. On to `Cc1cc(=O)[nH]c(-n2[nH]c(C)cc2=O)n1`, for which the “activity, negative = inhibition” value was -7.66%. Regarding `Cc1cccc(N2CC(O)=C(c3nc4ccccc4n3C)C2=N)c1`, the “activity, negative = inhibition” value is -8.08%. The same measure, in the same setting: then `Cn1c(=O)c2[nH]c(-c3ccccc3)nc2n(C)c1=O`, with -14.3%; and `CN(C)C(=O)c1ccc(-c2ccc3ncnc(N4CCOCC4)c3c2)cc1`, with 20.2% [at 2.29 µM]; and `CCCCNc1ccc(C(=O)OCCOCCOCCOCCOCCOCCOCCOCCOCCOC)cc1`, with -19.2% [at 25.6 µM]. Still for that read-out and setting: the result for `CC(C)(C)C(=O)NC(=C(Cl)Cl)P(=O)(O)O` reads -19.5%; that for `C[C@@H](CC(=O)O)[C@@H](N)C(=O)O`, -21.2%. As to `O=c1c(-c2ccc(Cl)cc2)nc2cnc(N3CCOCC3)nc2n1C1CC1`, the “activity, negative = inhibition” value is -5.18%.

Consider `Nc1nc2c(c(=O)[nH]1)CN(c1ccc(S(N)(=O)=O)cc1)CN2`, for which the activity, negative = inhibition is 7.1% [at 11.4 µM]. The same measure, in the same setting: the result for `N#C[C@@H](N=Nc1ccccc1C(=O)O)C(N)=O` reads -3.32% [at 11.4 µM]. On the same count and under the same terms, the result for `O=C(O)CCNc1ncnc2nc[nH]c12` reads 23.7% [at 11.4 µM]. With `CCOc1cc(C2NN=C(c3ccccc3)S2)ccc1OCc1ccccc1Cl` (stereo unspecified), the AC50 was 8.91 µM (active). As for `CC=C(/C(=C/C)c1ccc(O)cc1)c1ccc(O)cc1`, the AC50 is 0.794 µM (active). On the same count and under the same terms, the result for `Cc1cccc(NC(NC(=O)c2cccnc2)C(Cl)(Cl)Cl)c1` (stereo unspecified) reads 2.24 µM (active). Take `O=C(c1cnccn1)N1CCC2(CCCN(c3ccccn3)C2)CC1`: the “activity, negative = inhibition” value was -3.22%. In the case of `O=S(=O)(Nc1ccc(Cc2ccncc2)cc1)c1ccc(Br)cc1`, the AC50 was 0.0141 µM (active). Turning to `Clc1ccc(-c2nnc(-c3ccccc3)c(N3CCSCC3)n2)cc1`, the AC50 is 14.1 µM (active).

Take `CNc1nc(-c2cccc(C#N)c2)nc2ccccc12`: the “activity, negative = inhibition” value was -18.8% [at 2.29 µM]. On the same count and under the same terms, then `CCc1c(O)c2c(c(O)c1C(C)=O)C(=O)c1c(cc(O)c(C(=O)O)c1C(=O)O)C2=O`, with -13.4% [at 11.4 µM]; and `COc1cc(OC)c2cc(-c3ccncc3)cnc2c1`, with -9.27%.

`O=S(=O)(NCc1cc(-c2ccccc2)no1)c1ccc(Cl)cc1`: the “activity, negative = inhibition” value is -25.6%.

On to `COC(=O)c1cc2c(ccn2-c2ccc(F)cc2)n1CC(C)C`, for which the AC50 is 10 µM (active). On the same count and under the same terms, the result for `COc1ccc(NC(=O)CSc2nnc(Cc3cccn3C)n2CCc2ccccc2)c(OC)c1` reads 11.2 µM (active); that for `CCCCNC(=O)CSc1nc2cc(OC)c(OC)cc2c(=O)n1Cc1ccc(OC)cc1`, 2.24 µM (active); that for `CC(C)C(C(=O)O)N1C(=O)/C(=C/C=C/c2ccco2)SC1=S` (stereo unspecified), 6.31 µM (active). Turning to `COCCn1c(=O)c(-c2ccc(Cl)cc2)nc2cnc(N3CCOCC3)nc21`, the “activity, negative = inhibition” value is -14.6%. Same read-out and setting: then `O=c1c(-c2cc(F)cc(F)c2)nc2cnc(N3CCOCC3)nc2n1-c1ccccc1`, with -13.9%; and `CS(=O)(=O)Nc1ccc([N+](=O)[O-])cc1OC1CCCCC1`, with -25%; and `COc1ccc(COC(=O)N/N=C2/C[C@@H](O)[C@@H](O)[C@@H]3[C@@H]4C(=O)N(c5cccc(Oc6ccccc6)c5)C(=O)[C@H]4CC[C@H]23)cc1`, with -15.2% [at 11.4 µM].

For the compound `CCn1c(CSCc2ccc(C)cc2)nnc1SCC(=O)NCc1ccccc1`, the AC50 was 15.8 µM (active).

Take `Cc1cc(C)c(C#N)c(Oc2ccc(F)cc2)n1`: the “activity, negative = inhibition” value was -7.25%. Take `Cc1ccc(C(=O)NCCNC(=O)CN2CCOCC2)cc1`: the “activity, negative = inhibition” value was -18.5%.

Regarding `CSc1nc(N)nc(-c2cccs2)c1C#N`, the AC50 was 7.08 µM (active).

As to `Nc1nc(-c2cc(-c3cccc4ccccc34)nc(N)n2)cc(-c2cccc3ccccc23)n1`, the activity, negative = inhibition was 10.6% [at 11.4 µM]. As to `NC(=O)Cn1c(=O)n(Cc2ccco2)c(=O)c2c3c(sc21)CCCCC3`, the AC50 was 11.2 µM (active). With `COc1ccc(C(=O)N2CCC[C@@]3(CCN(C(=O)NC(C)C)C3)C2)cc1`, the “activity, negative = inhibition” value is -2.78%. On to `CN1CCN(c2ncc3nc(-c4cccs4)c(=O)n(-c4ccccc4)c3n2)CC1`, for which the “activity, negative = inhibition” value was -2.31%. As to `O=c1c(-c2nnc(SCc3ccc(Cl)cc3Cl)o2)cccn1Cc1ccccc1`, the AC50 is 11.2 µM (active).

As for `O=C(CCc1nc2ccccc2c(=O)[nH]1)OCC(=O)N1CCN(S(=O)(=O)c2ccccc2)CC1`, the “activity, negative = inhibition” value is 8.87%. On the same count and under the same terms, then `Nc1nccc(Nc2ccc(S(N)(=O)=O)cc2)n1`, with -3.1% [at 11.4 µM].
